# In all, about 50,000 compounds went through this assay and about 800 (1.6%) showed an effect of 50% or more. What follows is part of a selection rich in strong results, with near analogues and random picks from the rest.
# Biological target: Bcl-2-like protein 10 (Homo sapiens) (UniProt Q9HD36)
# Experiment: Phenotype converters, Bcl-B/TR3 peptide binding displacement, primary biochemical FP (AID 1240);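 note: 0% = Bcl-B with tracer peptide and DMSO and 100% = tracer peptide lacking Bcl-B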
# Details: GST-Bcl-B / FITC-TR3 peptide fluorescence polarization; stronger effect = higher value; compound at 3.75 mg/L
# Bcl-2-like protein 10 (Homo sapiens), sequence (Q9HD36 whole entry, looked up): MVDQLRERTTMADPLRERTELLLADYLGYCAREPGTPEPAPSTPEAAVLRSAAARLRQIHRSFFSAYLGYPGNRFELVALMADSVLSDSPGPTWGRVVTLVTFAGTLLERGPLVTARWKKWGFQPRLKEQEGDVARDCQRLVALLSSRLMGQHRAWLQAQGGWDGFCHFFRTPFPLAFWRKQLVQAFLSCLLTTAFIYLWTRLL
row,Compound,displacement [%]
1,Cc1oc2cc(OCC(=O)OCc3ccccc3)ccc2c(=O)c1-c1nc2ccccc2s1,11.3
2,CCN(CC)C(=O)c1cnn(-c2ccccc2)c1NC(=O)c1ccccc1Cl,9.1
3,Cc1sc(NC(=O)c2ccc(Br)o2)c(C(N)=O)c1C,10
4,CCCSc1nnc2n(-c3ccc(OC)cc3)c(=O)c3c4c(sc3n12)CCCC4,34.9
5,CCOC(=O)c1sc(NC(=O)c2ccc(Cl)cc2Cl)nc1C,17
6,CCOC(=O)c1c[nH]c2cc(C(=O)OC)ccc2c1=O,-19.8
7,COc1ccc(N2C(=O)NC(=O)/C(=C/c3ccc(-c4cccc([N+](=O)[O-])c4)o3)C2=O)cc1,-12.5
8,Cc1c(Cl)cccc1NC1C=CS(=O)(=O)C1 (stereo not drawn),14
9,CC(C)(C)NC(=O)c1cccc(C(=O)Nc2cccc(O)c2)c1,-3.2
10,COc1cc(/C=C2\SC(=S)N(C)C2=O)cc(Br)c1O,-47.9
11,O=[N+]([O-])c1c(NC2CC2)ncnc1NC1CC1,10.9
12,Oc1ccc(/C=N/Nc2nc3ccccc3s2)c(O)c1,11.1
13,CCc1ccccc1NC(=O)c1cncc(Br)c1,5.4
14,C=CCN1C(=O)/C(=C\c2ccco2)C(C(=O)OC)=C1C,65.4
15,O=C(Cn1c2ccccc2c(=O)c2ccccc21)N/N=C/c1cc([N+](=O)[O-])ccc1N1CCCC1,73.6
16,COc1cc(/C=c2\sc3nc4ccccc4n3c2=O)cc(Br)c1OCc1ccccc1F,13.9
17,COc1cc2c(C)nc3c(c(C)nn3-c3ccccc3)c2cc1OC,59.5
18,CCOC(=O)C1=C(C)N=c2s/c(=C\c3ccc(C(=O)O)cc3)c(=O)n2C1c1ccc(OC)c(OC)c1 (stereo not drawn),-22.8
19,C/C(=N/NC(=O)COc1cccc(Cl)c1)c1ccccc1O,9.1
20,Nc1nc(Nc2nc(N3CCCC3)cc(C(F)(F)F)n2)cc(C(F)(F)F)n1,12
21,COc1ccc(N(CC(=O)NCc2ccccc2)S(=O)(=O)c2ccc(C)cc2)cc1,-1.4
22,COC(=O)C1=C(C)N(c2cc(C)cc(C)c2)/C(=C/c2ccco2)C1=O,99.6
23,O=C1CCCc2oc3ccc(NS(=O)(=O)c4ccccc4)cc3c21,2.5

row,Compound,displacement [%]
1,CC1(C)CC(=O)C2=C(C1)Nc1ccccc1NC2c1cccc(Br)c1 (stereo not drawn),2.4
2,Cc1ccc(N2C(=O)NC(=O)/C(=C\c3ccc(C)s3)C2=O)cc1,13.4
3,Cc1ccsc1/C=C1\SC(=S)N(c2c(C)n(C)n(-c3ccccc3)c2=O)C1=O,6.6
4,C/C(=N\NC(=O)c1ccncc1)c1ccco1,-4.8
5,COc1ccc(N2C(=O)NC(=O)/C(=C/c3cccc(O)c3)C2=O)cc1,-6.3
6,CC(=O)Oc1ccc2c(C)c(C)c(=O)oc2c1,6.4
7,Cc1cc(C=C2C(=O)c3ccccc3C2=O)c(C)n1-c1cccc(Cl)c1,180
8,O=C(N=Nc1c(O)[nH]c2ccc([N+](=O)[O-])cc12)c1ccc2c(c1)OCO2,75.1
9,CNCCOc1nc(-c2ccccc2)cc(-c2ccccc2)n1,-7.8
10,COc1ccc(/C=C/C(=O)Nc2ccc(Br)cc2C(=O)c2cc(OC)c(OC)c(OC)c2)cc1OC,1.6
11,CCOc1ccccc1NC(=O)c1c(NC(=O)c2ccccc2Br)sc2c1CCCC2,-3.8
12,CC1=C(C(=O)Nc2ccc(Br)cc2)C(c2ccccc2Br)NC(=S)N1 (stereo not drawn),-7
13,Cc1ccc(C(C)C)c(OCC(=O)Nc2ccc(NC(=O)c3ccccc3Cl)cc2)c1,-2.1
14,CCOc1cc(-c2ccc(OC)cc2)[o+]c2c1ccc1ccccc12,6.2
15,O=c1/c(=C\c2ccccc2OS(=O)(=O)c2ccc3ccccc3c2)sc2nc3ccccc3n12,4.6
16,O=C(c1ccc(-c2ccccc2)cc1)N1CCN(Cc2ccc3c(c2)OCO3)CC1,-1.6
17,CCOc1ccc(C(=O)Nc2cccc(C(F)(F)F)c2)cc1Cl,-12
18,O=C(CSc1nnc(-c2ccco2)n1-c1ccccc1)CSc1nnc(-c2ccco2)n1-c1ccccc1,15.9
19,O=C(CSCC(=O)Nc1ccccc1)NCc1ccco1,-20.8
20,CCOC(=O)C1=C(C)N=c2s/c(=C\c3ccc(NC(C)=O)cc3)c(=O)n2C1c1ccc(OC)cc1 (stereo not drawn),116
21,O=C(c1sc2ccccc2c1Cl)N1CCN(Cc2ccc3c(c2)OCO3)CC1,0.4
22,CCN1C(=O)/C(=C\c2ccccc2)C(C(=O)OC)=C1C,-23.3
23,COc1ccc(C2=N/C(=C\N(C)C)C(=O)O2)cc1,-9

row,Compound,displacement [%]
1,O=C(CCN1C(=O)/C(=C/c2cccs2)SC1=S)Nc1ccc(F)cc1,10.6
2,COc1ccc(N2C(=O)C3C(c4ccccc4Cl)OC4(C(=O)c5ccccc5C4=O)C3C2=O)c(OC)c1 (stereo not drawn),12.5
3,O=C(/C=C/c1cccc(C(F)(F)F)c1)Nc1cccc([N+](=O)[O-])c1,20.4
4,CC1=C(C(=O)Nc2ccc(Cl)cc2)C(c2ccc([N+](=O)[O-])cc2)NC(=O)N1 (stereo not drawn),124
5,COC(=O)C1=C(C)N(c2ccccc2F)C(=O)/C1=C\c1ccccc1F,112
6,O=c1[nH]c(=O)n(-c2ccccc2Cl)c(O)c1C=NCCCn1ccnc1,11.5
7,O=C(Nc1ccccc1Cl)c1cncc(Br)c1,118
8,COc1cc([N+](=O)[O-])ccc1-c1ccc(/C=C2/C(=N)N3N=C(C(C)C)SC3=NC2=O)o1,77
9,CCc1nnc(NC(=O)C2CCCC2)s1,-7.8
10,CN1CCN(C(=O)c2cnn3c(C(F)(F)F)cc(-c4ccco4)nc23)CC1,6.4
11,O=C(Cn1cc(/C=C2\NC(=S)NC2=O)c2ccccc21)Nc1ccccc1,-41.9
12,COc1ccc(-c2cc(C(F)(F)F)n3ncc(C(=O)N4CCOCC4)c3n2)cc1OC,5.2
13,CC1=C(C(=O)Nc2ccc(C)cc2)C(c2ccc(F)cc2)NC(=S)N1 (stereo not drawn),-4.5
14,CCOc1c(Br)cc(/C=C2/C(=O)N(c3ccccc3)N=C2C)cc1OC,-0.6
15,Cc1cc(NCCCCO)n2c(nc3ccccc32)c1C#N,25.9
16,COc1ccc(CN2CCN(Cc3cc(Br)ccc3O)CC2)c(OC)c1,1.4
17,N#Cc1c(-c2cccc(Br)c2)c(C#N)c2nc3ccccc3n2c1N,109
18,O=C(c1ccc([N+](=O)[O-])cc1)N1CCN(c2nc(-c3ccccc3)c3cc(Cl)ccc3n2)CC1,17.5
19,Cc1cc(/C=C2/NC(=O)NC2=O)c(C)n1-c1ccc(Cl)cc1,10.7
20,O=C(Nc1cc(-c2nc3ccccc3s2)ccc1Cl)c1ccc([N+](=O)[O-])cc1,90.8
21,Cc1cc2nc(-c3ccc(NC(=O)COc4ccccc4[N+](=O)[O-])cc3)oc2cc1C,-0.7
22,CCOC(=O)c1c(NC(=O)c2cccc(Cl)c2)sc(C(=O)Nc2cccc(C(F)(F)F)c2)c1C,-3.3
